From PubChem BioAssay
Jurkat NFkB inh – lowers PMA/ionomycin-induced NF-kB signal in Jurkat cells. PMA/ionomycin-induced NF-kB luciferase reporter, luminescence. inhibition, % at 4 µM. 330,000 compounds, 0.53% hits; in the data active = inhibition above about 50%
Gli-Sufu antag – antagonists of Gli-Sufu signaling. 340,000 compounds, 0.74% hits. AID 588413. inhibition, % at 5 µM. Sufu-KO-LIGHT fibroblasts, Gli luciferase reporter luminescence;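 active = inhibition above about 55%, limit read from the data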
Beta cell apopt – blocks beta cell apoptosis; AID 435005; 300,000 compounds, 0.8% hits; INS-1E cytokine-induced death, ATP luminescence, 48 h; percent of positive-control rescue, neutral wells zero; protection from apoptosis, % (test concentration not listed);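 active = Every replicate reaches about 75%, or at least half do and their mean reaches it too, limit read from the data; inconclusive = At least half of replicates reach the limit but their mean does not; inactive = Under half of replicates reach the limit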;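 also: higher means more ATP so stronger rescue from cytokine killing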
CSC inhib – cancer stem cell inhibition; cancer stem cell-like cells viability, luminescence; inhibition, % at 7.5 µM; 300,000 compounds, 1.1% hits; in the data active = inhibition above about 75%; inconclusive = no clear call, values can overlap the other calls; tested in HMLE shEcad cells
697 NFkB inh – inhibitors of the PMA/ionomycin-induced NF-kB reporter in 697 B cells | 697 B-cell NF-kB luciferase reporter, 16 h | inhibition, % at 4 µM | 330,000 compounds, 0.33% hits | AID 435022; in the data active = inhibition above about 35%
Mdm2-MdmX inh – inhibitors of human Mdm2/MdmX interaction; O15151+Q00987; SaOS-2 split-luciferase Mdm2/MdmX complementation, luminescence; inhibition, % at 8 µM; 330,000 compounds, 3% hits;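 active = inhibition of at least 50% at 8 µM in the primary screen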
Mdm2-MdmX conf – human Mdm2/MdmX binding inhibition, confirmed; shares compounds with Mdm2-MdmX inh; luminescent assay; inhibition, % at 8 µM; 10,000 compounds, 55% hits; AID 489028; in the data active = inhibition above about 40%
FLuc counter – full-length luciferase inhibition in Mdm2/MdmX counter-screen. shares compounds with Mdm2-MdmX inh. SaOS-2 full-length luciferase counterscreen, luminescence. inhibition, % at 8 µM. 6,200 compounds, 77% hits;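 active = mean inhibition at 8 µM reaching about 37%, which flags the compound as non-specific, limit read from the data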;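 also: p53-null SaOS-2 cells with luciferase driven by a doxycycline-inducible promoter; compound on cells about two nights before reading with doxycycline added after day one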
Large screens that a line does not name were inactive (follow-up assays come after a bar, where shown). Shown are actives, neighbours in structure and some others; about 4.5% of the full set was active somewhere.

Cc1ccc(S(=O)(=O)Nc2cccc(-c3ccc4nnc(C)n4n3)c2)s1	Mdm2-MdmX inh 65 (no result: CSC inhib) | Mdm2-MdmX conf inactive
Cc1cccc2c1c(N=NC(N)=S)c(O)n2C1OC(CO)C(O)C(O)C1O (stereo not drawn)	none
COc1ccc(Nc2cc(Nc3cc(OC)c(OC)c(OC)c3)ncn2)cc1	Mdm2-MdmX inh 65 | Mdm2-MdmX conf inactive
O=C(Nc1ccccc1F)Nc1ccccc1OC(F)F	none
CCOc1cc2c(cc1O)C(=NOC)CC1C2CCC2(C)C(O)CCC12 (stereo not drawn)	none (no result: Jurkat NFkB inh, Beta cell apopt, CSC inhib, 697 NFkB inh, Mdm2-MdmX inh)
COC(=O)CN(C(=O)CSc1nnc(-c2cccc(OC)c2)o1)c1ccc(OC)cc1	none
Nc1ccc(S(=O)(=O)c2ccc(NC(=O)c3cccnc3)cc2)cc1	none (no result: Jurkat NFkB inh, Beta cell apopt, CSC inhib, 697 NFkB inh, Mdm2-MdmX inh)
O=C(Cn1c(=O)cnc2ccccc21)NC1CCC(O)CC1 (stereo not drawn)	none
COc1ccc(S(=O)(=O)N2CCOCC2)cc1NC(=O)C1CCN(S(=O)(=O)c2ccc(Cl)cc2)CC1	none (no result: Jurkat NFkB inh, Beta cell apopt, CSC inhib, 697 NFkB inh, Mdm2-MdmX inh)
Cc1ccc(NC(=O)CSc2nc3ccccc3c(=O)n2CCCN2CCCCC2)cc1C	Mdm2-MdmX inh 75 | Mdm2-MdmX conf 40 | FLuc counter 62
CCOC(=O)/C=c1\s/c(=C\c2ccc(C)cc2)c(=O)n1CC(=O)NCc1ccco1	none
CCNC(=S)N/N=C/c1ccccc1[N+](=O)[O-]	none
O=C(Nc1ccc([N+](=O)[O-])cc1Br)c1cc2ccccc2nc1Cl	Mdm2-MdmX inh 85 | Mdm2-MdmX conf inactive
O=C(Oc1c(CN2CCOCC2)cc(Cl)c2cccnc12)c1ccc(F)cc1	Beta cell apopt 83, Mdm2-MdmX inh 52 | Mdm2-MdmX conf 49 | FLuc counter 42
COCCn1c(Cc2ccccc2)nnc1SCC(=O)N1CCCC1=O	none (no result: CSC inhib)
CC(C)(C)OC(=O)NCCCCCNC(=O)c1[nH]cnc1C(=O)Nc1ccc(Cl)cc1	Mdm2-MdmX inh 64 | Mdm2-MdmX conf inactive | FLuc counter 59
CC(=O)NC(c1ccc(Cl)cc1Cl)c1ccc2cccnc2c1O (stereo not drawn)	Gli-Sufu antag 87, Mdm2-MdmX inh 68 | Mdm2-MdmX conf 87 | FLuc counter 54
CCc1ccc(Nc2n[n+](-c3ccccc3)c(-c3ccc(N(CC)CC)cc3)s2)cc1	Beta cell apopt 108, Mdm2-MdmX inh 87 | Mdm2-MdmX conf 53 | FLuc counter 44
Cc1ccccc1C(=O)N1CCC2CC1c1cc(Cl)ccc12 (stereo not drawn)	none (no result: Jurkat NFkB inh, Beta cell apopt, CSC inhib, 697 NFkB inh, Mdm2-MdmX inh)
C/C(=N\NC(=O)c1c(C)nc2ccccn12)c1ccc(O)cc1O	Beta cell apopt 87.9, Mdm2-MdmX inh 73.6 | Mdm2-MdmX conf 78.5 | FLuc counter inactive
CC(C)(C)OC(=O)NCc1ccc(NC(=O)c2nc[nH]c2C(=O)NCCCNC(=O)c2[nH]cnc2C(=O)Nc2ccc(CNC(=O)OC(C)(C)C)cc2)cc1	CSC inhib 114, Mdm2-MdmX inh 86 | Mdm2-MdmX conf inactive
c1ccc(Cn2c[n+](Cc3ccccc3)c3ccccc32)cc1	none (no result: Beta cell apopt)
CC(C)N1C/C(=C/c2ccsc2)C(=O)/C(=C/c2ccsc2)C1	Mdm2-MdmX inh 92 | Mdm2-MdmX conf inactive
CCOC(=O)c1ccc(NC(=O)Nc2cccc(C)n2)cc1	Mdm2-MdmX inh 57 | Mdm2-MdmX conf inactive
Cc1cc(C=C2C(=O)c3ccccc3C2=O)c(C)n1-c1ccccc1	Mdm2-MdmX inh 61.8 (no result: CSC inhib) | Mdm2-MdmX conf 56.0 | FLuc counter inactive
O=C(Cc1sc(-c2ccccc2Cl)nc1-c1ccccc1)Nc1ccc(F)cc1	Mdm2-MdmX inh 64.0 | Mdm2-MdmX conf inactive
CCCC(=O)NC(c1ccc2c(c1)OCO2)c1cc(Cl)c2cccnc2c1O (stereo not drawn)	Beta cell apopt 85, CSC inhib 113, Mdm2-MdmX inh 76 | Mdm2-MdmX conf 72 | FLuc counter inactive
Cc1ccc(C)c2[nH]c(=O)c(CN(CCN3CCCC3)C(=O)Nc3cccc(Cl)c3)cc12	Mdm2-MdmX inh 55.4 (no result: CSC inhib) | Mdm2-MdmX conf inactive | FLuc counter 38.1
Cc1cc(C)cc(NC(=S)NCc2ccc3[nH]c4c(c3c2)CCCC4)c1	Mdm2-MdmX inh 83 (no result: Beta cell apopt) | Mdm2-MdmX conf inactive
O=C1C(Cc2ccc(Br)cc2)SC(=Nc2ccccc2)N1c1ccccc1 (stereo not drawn)	none
COCCCNC1=C(Cl)C(=O)c2ccccc2C1=O	none (no result: Beta cell apopt, CSC inhib)
COc1ccc([C@]2(C(C)C)ON(c3ccccc3C(F)(F)F)C2=O)cc1	Mdm2-MdmX inh 82 | Mdm2-MdmX conf 41 | FLuc counter 51
Fc1ccc(-[n+]2nc(Nc3ccccc3)sc2-c2c(Cl)cccc2Cl)cc1	Mdm2-MdmX inh 67 | Mdm2-MdmX conf inactive | FLuc counter 48
CC1CN(S(=O)(=O)c2ccc(C(=O)Nc3nnc(-c4ccc5c(c4)CCCC5)o3)cc2)CC(C)O1 (stereo not drawn)	Mdm2-MdmX inh 67 | Mdm2-MdmX conf inactive | FLuc counter 59
O=S(=O)(Nc1ccc(-c2csc(-c3ccccc3)n2)cc1)c1ccc(F)cc1	none (no result: CSC inhib)
O=c1cc(-c2ccc(O)cc2)oc2ccc3ccccc3c12	CSC inhib 90, Mdm2-MdmX inh 68 | Mdm2-MdmX conf 66 | FLuc counter 75
Cn1c(=O)[nH]c(=O)c2c1nc1n2CC(O)CN1c1ccccc1 (stereo not drawn)	none
C=CCN1N=C(c2ccc(NC(=O)c3ccccc3)cc2)CSC1=O	Mdm2-MdmX inh 66 | Mdm2-MdmX conf inactive
COc1ccc(Nc2nc(N3CCOCC3)nc(N3CCOCC3)n2)cc1	none
Cc1c(C(=O)Nc2ccccc2)cnn1-c1ccccc1	none
CCOC(=O)C1(CC)NC(c2ccc(OC)c(OC)c2)C2C(=O)N(c3cccc(C(C)=O)c3)C(=O)C21 (stereo not drawn)	none
Cc1ccc(-c2cn3cccc(C)c3n2)cc1	none (no result: Jurkat NFkB inh, Beta cell apopt, CSC inhib, 697 NFkB inh, Mdm2-MdmX inh)
COc1ccc(-c2sc3cc(OC)c(OC)cc3c2-c2ccc(O)cc2)cc1	CSC inhib 137, Mdm2-MdmX inh 53 | Mdm2-MdmX conf inactive
Cn1nc(-c2ccc(NCCO)c([N+](=O)[O-])c2)c2ccccc2c1=O	none
Cc1ccc(C)c(C(=O)c2ccccc2NC(=O)c2ccccn2)c1	Mdm2-MdmX inh 57 | Mdm2-MdmX conf 58 | FLuc counter 73
CCCOc1ccc(CNC(=O)C2CCN(C(=O)N3CCOc4ccccc43)CC2)cc1	Mdm2-MdmX inh 51 | Mdm2-MdmX conf inactive
O=C(Nc1nc2ccccc2n1CCOc1ccccc1)c1ccco1	Mdm2-MdmX inh 53 (no result: CSC inhib) | Mdm2-MdmX conf inactive
Cc1cc(C)nc(Nc2nc3ccccc3s2)n1	none
COc1cc(/C=C(/C(=O)c2cccs2)c2nc3ccccc3[nH]2)cc(OC)c1O	CSC inhib 77.2, Mdm2-MdmX inh 91.4 | Mdm2-MdmX conf 90.5 | FLuc counter 61.6
CN(Cc1ccc(Cl)s1)C(=O)CCl	Mdm2-MdmX inh 53.7 | Mdm2-MdmX conf 41.1 | FLuc counter 52.4
